Algae TAG accum – inducers of triacylglycerol accumulation in Chlamydomonas reinhardtii algae; Chlamydomonas reinhardtii TAG, Nile Red fluorescence, 72 h; calls only at 10 µM (by protocol); AID 1159537; hit rate 0.84% among 44,000; call rule not given here;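 note: hits raise Nile Red signal meaning more stored TAG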
Active calls of the source: *; i = inactive; + = active, no number. Only a selection was taken, and hits are over-represented in it overall.

SMILES	Algae TAG accum
O=C(NCc1ccccc1)C(Cc1ccccc1)N1C(=O)C2C3C=CC(C3)C2C1=O (stereo not given)	i
O=c1c2cc(O)ccc2oc2ccc(O)cc12	i
Cc1ccc(OCCCCN2CCCC2)c([N+](=O)[O-])c1	i
COc1cccc(OC)c1C(=O)Nc1ccc([N+](=O)[O-])cc1	i
c1cc2c(cc1CNC1CCCCC1)OCO2	i
Cc1ccc(C(C)C)cc1OCCCN1CCNCC1	i
Cc1ccc(NC(=O)Cc2ccc(Br)cc2)cc1	i
CC1CCN(c2ccc([N+](=O)[O-])cc2S(=O)(=O)N2CC(C)OC(C)C2)CC1 (stereo not given)	i
O=C(COc1ccc(Cl)cc1)Nc1nccs1	i
Cc1cc(C)cc(NC(=O)c2c(F)c(F)c(F)c(F)c2F)c1	i
OC(COc1ccc(Cl)cc1Cl)CN1CCc2ccccc2C1 (stereo not given)	i
CC1CCN(S(=O)(=O)c2ccc(Cl)c(C(=O)Nc3cccc([N+](=O)[O-])c3)c2)CC1	i
Cc1[nH]c2ccccc2c1CCNC(=O)C1CCCCC1	i
Cc1ccc(OCCCCN2CCCCC2)c(C)c1	+
O=C(NCCc1ccccc1)c1ccccc1SCc1ccccc1	i
Cc1cccc(C(=O)Nc2ccc(Cl)c(C(N)=O)c2)c1	i
CCC(C)c1ccccc1OCCNC(C)C (stereo not given)	i
Cc1ccc(OCCCCN2CCCC2)c(Br)c1	+
Cc1ccc(OCCCN2CCCCC2)c(C)c1	i
O=C(/C=C/c1cc2c(cc1Br)OCO2)c1cccs1	i
COc1cccc(NC(=O)c2ccc(SC)cc2OC)c1	i
COc1ccc2nc(SCC(=O)NCC3CCCO3)[nH]c2c1 (stereo not given)	i
Cc1ccc(N2CCN(C3C4CC5CC(C4)CC3C5)CC2)cc1 (stereo not given)	i
CC1=C(C)CC(C(=O)Nc2ccc(F)c(Cl)c2)C(C(=O)O)C1 (stereo not given)	i
Cc1cc(C=O)c(C)n1-c1ccc(O)cc1	i
SMILES	Algae TAG accum
COc1ccc(C(NC(=O)C(C)C)c2ccc3cccnc3c2O)cc1OC (stereo not given)	i
Clc1ccccc1-c1nnc(-c2ccccc2)o1	+
CC(=O)Nc1nnc(SCC(=O)Nc2ccc(C(C)C)cc2)s1	i
COc1ccc(C(=O)N2CCC(Cc3ccccc3)CC2)cc1[N+](=O)[O-]	i
COc1ccc(OCCCCN2CCCCC2)cc1	i
CCC(CC)C(=O)Nc1ccc(C(=O)Nc2nccs2)cc1	+
COc1ccc(CN(C)C2CCCCC2)c(C)c1C	+
CCOc1ccc(NC(=O)Cc2ccccc2[N+](=O)[O-])cc1	i
Cc1ccc(OCCn2ccnc2)c(Cl)c1	i
C=CCn1c(SCC(=O)O)nnc1-c1ccc(OC)cc1	i
O=Cc1c(-c2ccccc2)[nH]c2ccccc12	i
O=C(NC1CCN(Cc2ccccc2)CC1)c1ccc(Cl)cc1Cl	+
O=C(Nc1ccc(N2CCN(C(=O)c3ccccc3)CC2)cc1)c1ccc(Cl)cc1Cl	+
COc1ccc(N2CCN(C(=O)c3ccc(CN4CCc5ccccc5C4)cc3)CC2)cc1	i
CCOc1ccccc1N1CCN(Cc2cc(Br)c(O)c(OC)c2)CC1	i
O=[N+]([O-])c1ccccc1CN1CCN(CC2CC=CCC2)CC1 (stereo not given)	i
Cc1cc(C)n(CC(O)COc2ccc(C(C)C)c(C)c2)n1 (stereo not given)	i
CCC(C)n1c(CCCO)nc2ccccc21 (stereo not given)	i
CN1CCN(CCCOc2cc(Cl)ccc2Cl)CC1	+
CCN1CCN(C2CCCC(C)C2)CC1 (stereo not given)	i
Cc1ccc(Nc2nc(N3CCOCC3)nc(C)c2[N+](=O)[O-])c(C)c1	i
CN1CCN(CCCOc2ccc(OCc3ccccc3)cc2)CC1	i
CC(C(=O)NCc1cccnc1)N(c1ccccc1)S(C)(=O)=O (stereo not given)	i
Cc1ccc(C(=O)c2ccc(N3CCCC3)c([N+](=O)[O-])c2)cc1	i
COCCN1C(=O)C(=O)C(=C(O)c2ccccc2)C1c1ccc([N+](=O)[O-])cc1 (stereo not given)	i
SMILES	Algae TAG accum
Cc1cc(Cl)cc(C)c1OCCn1ccnc1	+
O=C(NCCc1ccccc1)C1CCN(Cc2ccccc2Cl)CC1	i
COc1ccccc1N1CCN(C2CCN(Cc3ccc(Br)cc3)CC2)CC1	i
Cc1ccc(NC(=O)C(=O)NCCc2ccc(Cl)cc2)cc1C	i
O=C(NCCc1cccc(Cl)c1)C1CC1c1ccccc1 (stereo not given)	i
COc1cc(C)ccc1OCC(=O)NN	i
N#CC1=C(N)OC2=C(C(=O)CC(c3ccccc3)C2)C1c1ccco1 (stereo not given)	i
CC(=O)c1cccc(NC(=O)c2cc(Br)ccc2Cl)c1	i
O=C(Nc1ccc2c(c1)OCO2)c1c(F)c(F)c(F)c(F)c1F	+
CCCCC(=O)Nc1c(C)cc(Br)cc1C	i
Cc1cc(NCc2ccccc2)nc(N2CCOCC2)n1	+
COc1ccc(C(=O)c2ccc(N3CCN(C)CC3)c([N+](=O)[O-])c2)cc1	+
O=C1CCC(C(=O)N2CCN(Cc3ccccc3)CC2)N1 (stereo not given)	i
CN1CCN(Cc2cccc(Oc3ccccc3)c2)CC1	+
CC(Oc1ccccc1)C(=O)Nc1ccccc1C(C)C (stereo not given)	i
O=C(C1CCN(Cc2ccccc2O)CC1)N(CCO)Cc1ccccc1	i
c1coc(CN2CCN(Cc3ccncc3)CC2)c1	i
Clc1ccc(N2CCN(Cc3cccs3)CC2)cc1	i
COc1ccc(C(=O)Nc2ccc3c(c2)OCO3)c(OC)c1	i
Cc1ccc2oc(C(=O)NCc3ccccc3)c(C)c2c1	i
COc1ccc(CN2CCCCC2C)c(C)c1C (stereo not given)	i
Cc1ccc(NC(=O)CN2CCN(c3ccc(F)cc3)CC2)cc1	i
CC(=O)Nc1ccccc1NC(=O)COc1ccc(C)cc1Br	i
O=C(CN1CCCCC1)Nc1ncc(Cc2ccc(F)cc2)s1	+
O=C1CCC(=O)N1c1ccc(S(=O)(=O)N2CCOCC2)cc1	i
SMILES	Algae TAG accum
O=C(CSc1nc(O)cc(=O)[nH]1)c1ccccc1	i
OC(COc1ccccc1Br)CN1CCCCC1 (stereo not given)	+
CN(C)CCN(C)Cc1cccc(Cl)c1Cl	i
COc1cc(CN2CCN(c3ccc(Cl)cc3)CC2)cc(OC)c1OC	i
Cn1ccnc1SCC(=O)NCc1cc(C(=O)c2ccccc2)ccc1O	i
Cc1cc(Cl)c(OCCOCCN2CCNCC2)c(Cl)c1	i
CCOc1ccc(NC(=O)Cc2cccs2)cc1	i
CC(C(=O)Nc1ccc(I)cc1)N(c1ccccc1)S(C)(=O)=O (stereo not given)	i
CC1CCCCN1S(=O)(=O)c1ccc(C(=O)Nc2ccc([N+](=O)[O-])cc2)cc1 (stereo not given)	i
O=C(C1CCCCC1)N1CCN(c2ccccc2F)CC1	i
O=C(Nc1nc2c(s1)CCCC2)c1cccc(Cl)c1	i
CS(=O)(=O)N1CCN(C2C3CC4CC(C3)CC2C4)CC1 (stereo not given)	+
COc1ccc(Cl)cc1Nc1nc(-c2ccc(Cl)cc2Cl)nc2ccccc12	i
CCC(C)c1ccccc1OCCN1CCCC1 (stereo not given)	i
Cc1ccc(C(=O)Nc2ccc(Cl)cc2C)cc1C	+
O=[N+]([O-])c1ccccc1CN1CCCC1	i
CCOC(=O)N1CCN(C/C(C)=C/c2ccccc2)CC1	i
Cc1sc(NC(=O)c2cccs2)c(C(=O)O)c1C	+
COc1ccccc1N1CCN(C2CCN(CCCc3ccccc3)CC2)CC1	i
COc1ccc(NC(=O)c2cccc(F)c2)c(OC)c1	i
Cc1ccc(S(=O)(=O)c2ccc(C)cc2)cc1	i

Screening results (PubChem BioAssay)
